From PubChem BioAssay (Tox21)
Calls of active or inactive are those of the source. The call rests on the fitted dose curve; in most records, active means well fitted curve in the direction sought with a large enough effect in the repeat runs; inconclusive means weak or mixed curves; inactive means flat fitted curve, though single readings scatter.

assay: qHTS assay to test for compound auto fluorescence at 535 nm (green) in HepG2 cell free culture (AID 720686); settings: Cell-free medium, green autofluorescence 485/535 nm; series mostly up to 91.3 µM

SMILES	outcome
CCCCOC(=O)COC(=O)c1ccccc1C(=O)OCCCC	inactive
CC(C)(C#N)N=NC(C)(C)C#N	inactive
c1ccc(C2CO2)cc1 (stereo not drawn)	inactive
CC(C)Nc1nc(Cl)nc(NC(C)C)n1	inactive
CC(C)CON=O	inactive
Clc1cccc(Cl)c1	inactive
CCCCCCCCCCCCCl	inactive
COP(=S)(OC)Oc1ccc(Sc2ccc(OP(=S)(OC)OC)cc2)cc1	inactive
Nc1ncn[nH]1	inactive
CC(C)(O)C#N	inactive
NC(=O)CN1CCCC1=O	inactive
CCNc1nc(Cl)nc(NC(C)(C)C#N)n1	inactive
O=C1CCCO1	inactive
CCCCCCCC[N+](C)(CCCCCCCC)CCCCCCCC	inactive
CN(C)c1nc(=O)n(C2CCCCC2)c(=O)n1C	inactive
Cn1c(-c2ccccc2)cc(-c2ccccc2)[n+]1C	inactive
N#CCCCCC#N	inactive
C[C@]12CCC(=O)C=C1CC[C@@H]1[C@@H]2CC[C@@]2(C)[C@H]1CC[C@]2(C)O	inactive
Clc1ccc(C(Cl)(Cl)Cl)cc1	inactive
O=P(OCCCl)(OCCCl)OCCCl	inactive
CC[n+]1c(-c2ccccc2)c2cc(N)ccc2c2ccc(N)cc21	inactive
CCOP(=O)(OCC)OCC	inactive
COc1ccc(O)c(C(C)(C)C)c1	inactive
CN(C)c1ccccc1	inactive
CCC1(c2ccc(N)cc2)CCC(=O)NC1=O (stereo not drawn)	inactive
CCOP(=S)(OCC)SCn1c(=O)oc2cc(Cl)ccc21	inactive
CC(C)=CC1C(C(=O)OCc2cccc(Oc3ccccc3)c2)C1(C)C (stereo not drawn)	inactive
O=C(O)c1nn(Cc2ccc(Cl)cc2Cl)c2ccccc12	inactive
